# Compounds with a hit are over-represented: about 0.45% of the library has one in this group of screens.
# FMDV FLuc = antivirals against foot and mouth disease virus | Potency, µM (highest dose often 57.5 µM), for the others: at the highest dose activity change, negative = inhibition, usual class: inhibitors | FMDV antiviral cell assay, firefly luciferase signal | 120,000 compounds, 0.23% hits; note: nearly all actives have a fitted effect of over 60% in size
# FMDV Renilla = antivirals against foot and mouth disease virus replicon | FMDV replicon cells, Renilla luciferase signal | Potency, µM (top dose mostly 57.5 µM), for inactives: at the top dose activity change, negative = inhibition, actives largely listed as inhibitors | 120,000 compounds, 0.32% hits | AID 1745857; note: nearly all actives have a fitted effect of over 55% in size
# Starred values were filed as active, the others as inactive; ? = inconclusive; [ ] = another dose, or the depositor's remark. Calls come from the whole dose curve. % is set by controls: 0 for no effect and ±100 for the full control effect; potency is the fitted concentration of half-maximal effect.
SMILES,FMDV FLuc,FMDV Renilla
O=C(CCc1ccsc1)NCC1CCCC1,0%,14%
COc1ccc(-n2nnnc2C2CCN(S(=O)(=O)c3cc(OC)ccc3OC)CC2)cc1,?,25µM*
FC(F)(F)c1ccc(Cl)c(N/N=C/c2cccc(OCc3ccccc3)c2)c1,50%,24%
COc1cccc(NC(=O)C(=O)NCCc2sc(-c3ccc(Cl)cc3)nc2C)c1,128%,16%
Cc1ccc(NC(=O)CCc2ncc(-c3c(F)cccc3F)o2)cc1C,6%,-6%
COCCOc1ccc(/C=C/C(=O)c2ccc(C#N)cc2)cc1OC,10%,13%
COc1cc(C)c(NC(=O)c2ccc3c(c2)NC(=O)CS3)cc1OC,12%,18%
CCc1c(C)sc(NC(=O)C(F)(F)C(F)(F)C(F)(F)F)c1C#N,?,10µM*
O=C(c1cc2c(Cl)nc3ccccc3c2s1)N1CCCCC1,64%,5%
COc1ccc(CNC(=O)c2nc(-c3ccccc3)oc2C)cc1OC,?,18µM*
CS(=O)(=O)NCCc1ccc(C(=O)COc2ccc(-c3ccccc3)cc2Cl)s1,-15%,-22%
CCCCOC(=O)c1ccc(NC(=O)c2ccc3c(c2)CCCN3S(C)(=O)=O)cc1,28µM*,22µM*
O=C(Nc1ccc(Br)cc1)c1ccc(F)c(S(=O)(=O)N2CCc3ccccc32)c1,11µM*,?
COc1ccc(F)cc1C(=O)/C=C/c1ccc(C#N)cc1,0%,0%
c1ccc(Nc2c3c(nc4ccccc24)CCC3)cc1,-12%,-24%
O=C(c1ccc(Cl)cc1)N1CCN(c2nc3ccccc3s2)CC1,13%,0%
O=C(O)c1cccc(-c2noc(-c3ccccc3F)n2)c1,2.5µM*,-6%
CCOc1ccc2c(c1)cc(C(=O)NCCOc1ccc(Cl)cc1)n2C,-5%,8%
COc1ccc2[nH]c(C)c(CCNCc3ccc(C(F)(F)F)cc3)c2c1,?,4.5µM*
CSc1ccc(C2c3c(-c4ccccc4O)n[nH]c3C(=O)N2CCO)cc1 (stereo not given),-9%,0%
Cc1ccccc1C(=O)Nc1nc(-c2ccc(Br)cc2)ns1,?,35µM*
O=C(CN1CCN(CC(=O)NC2CCCCC2)CC1)Nc1ccc(Cl)c(C(F)(F)F)c1,-20%,-22%
O=C(COc1ccc2c(-c3ccc(F)cc3)noc2c1)OCc1ccccc1,2.8µM*,1%
CC1=C2C(=O)CC(c3ccc(Cl)cc3)CC2=Nc2ccccc2N1 (stereo not given),8.9µM*,10µM*
O=C(/C=C/N1CCN(C/C=C/c2ccccc2)CC1)C(F)(F)F,18%,-4%
SMILES,FMDV FLuc,FMDV Renilla
N#Cc1ccc(NC(=O)NCCNc2ccccn2)cc1,-7%,68%
Cc1cccc(CN2CCN(C(=O)c3n[nH]c(=O)c4ccccc34)CC2)c1,14µM*,?
COc1ccc(NS(=O)(=O)c2ccc(-n3cccn3)cc2)cc1OC,8.9µM*,?
CCc1ccc(-c2nc(C)c(C(C)=O)s2)cc1,129%,14%
CCn1cc(C(=O)Cn2c(C)nc3ccccc32)c2ccccc21,?,8.9µM*
CCCCOc1ccc(C(=O)NCCS(=O)(=O)N2CCN(c3ccc(F)cc3)CC2)cc1,-16%,-12%
COc1cc(-c2noc(-c3ccc(Br)cc3)n2)cc(OC)c1OC,7%,-1%
COc1cccc(N=Cc2ccc(N(C)C)cc2)c1,119%,-1%
CC(=O)OC1CCC2(C=O)[C@H]3CCC4(C)C(C5=CC(=O)OC5)CCC4(O)[C@@H]3CCC2(O)C1 (stereo not given in full),1.4µM*,2.5µM*
Cc1nc2sccn2c1-c1csc(Nc2cccc(Cl)c2C)n1,?,35µM*
COc1cc(C2CC(=O)c3c([nH]c(C(=O)OC4CCCC4)c3C)C2)cc(OC)c1OC (stereo not given),?,8.9µM*
O=C(O)c1cc(NCc2ccccc2OCc2ccccc2)ccc1N1CCOCC1,6%,35%
Cc1cc(N2CCCC2)nc(Nc2ccc(NS(=O)(=O)c3ccc(Br)cc3)cc2)n1,32µM*,-17%
O=C(Nc1ccccc1Br)N1CCN(S(=O)(=O)c2ccccc2)CC1,11%,4%
N#Cc1c(NC(=O)c2nn(-c3ccccc3)c(=O)c3ccccc23)sc2c1CCCC2,-4%,1%
CCOC(=O)N1CCN(C(=O)Cn2nc(-c3ccc(F)cc3)ccc2=O)CC1,-4%,-14%
COc1ccccc1C1C=C(C(=O)O)Nc2c(C(=O)Nc3ccc(C)cc3)cnn21 (stereo not given),0%,46%
Cc1cccc(Nc2nc(C(=O)N3CCC(C)CC3)cs2)c1,25µM*,13µM*
COc1cc(C)cc2oc(=O)c(CC(=O)Nc3nc(CC(=O)O)cs3)c(C)c12,2%,-4%
CC(NC(=O)c1ccc(SC(F)(F)F)cc1)c1ccncc1 (stereo not given),-22%,?
O=C(Nc1ccc2ccccc2n1)c1ccc(S(=O)(=O)NC2CC2)cc1,-2%,-4%
COc1ccc2sc(N(Cc3cccnc3)C(=O)c3cccs3)nc2c1,?,3.2µM*
C[C@H]1O[C@@H](O[C@H]2CC[C@@]3(C)[C@H](CC[C@@H]4[C@@H]3C[C@@H](O)[C@]3(C)[C@@H](C5=CC(=O)OC5)CC[C@]43O)C2)C[C@H](O)[C@@H]1O[C@H]1C[C@H](O)[C@H](O[C@H]2C[C@H](O)[C@H](O[C@@H]3O[C@H](CO)[C@@H](O)[C@H](O)[C@H]3O)[C@@H](C)O2)[C@@H](C)O1,-80%[11.5 µM],-78%
COc1ccccc1Nc1nc(-c2ccc3c(c2)CCC(=O)N3)cs1,76%,15%
O=C(COC(=O)c1ccccc1-c1ccc(C(F)(F)F)cc1)c1ccc([N+](=O)[O-])cc1,-15%,-19%
SMILES,FMDV FLuc,FMDV Renilla
CC(C)c1ccc(NS(=O)(=O)c2ccc3c(c2)-c2oncc2CO3)cc1,7%,284%
O=C(Nc1nc(-c2ccncc2)cs1)c1ccc(S(=O)(=O)N2CCCCC2)cc1,5%,-11%
CCNc1nc2c(c(=O)n(C)c(=O)n2C)n1CC(O)COc1ccccc1 (stereo not given),-1%,-11%
Cc1nn(C)c2sc(C(=O)NCc3ccccc3)cc12,39%,19%
COc1ccc(Cn2c(CCC(=O)Nc3ccc(C)cc3C)nc3cccnc32)cc1,-11%,-3%
CCCCCCc1ccc(C(=O)Nc2ccc(C)cc2)cc1,110%,?
CC(NC(=O)c1ccccc1NC(=O)c1nn(C)c(=O)c2ccccc12)c1ccccc1 (stereo not given),3.5µM*,4.5µM*
COC(=O)c1cc(-c2ccc(OC)c(OC)c2)nc2ccc(C)cc12,35%,7%
CCCn1nc(C(=O)NCC(C2CC2)N(C)C)c2ccccc2c1=O (stereo not given),-2%,-6%
CCCCCCCCCCCCCCCC[N+](C)(C)Cc1ccccc1,-26%,-14%
O=C(CCc1ncc(-c2c(F)cccc2F)o1)Nc1ccc(F)cc1,7%,-6%
CN(Cc1cccs1)C(=O)Cc1n[nH]c(=O)c2ccccc12,15%,-1%
COc1ccccc1N1CCN(C(=O)C2CCCN(S(=O)(=O)c3ccc4c(c3)CCCN4C(C)=O)C2)CC1 (stereo not given),?,25µM*
O=C(CN1C(=O)c2ccccc2S1(=O)=O)c1ccc(F)cc1,11µM*,13%
CNC(=S)N/N=C(/C)c1ccc([N+](=O)[O-])cc1,7%,14%
